# In the supplement of paper PMC6555819:
# Columns and labels:
# Test in all cases: PBM binding z-score (relative to random genomic background probes); higher = stronger binding; sequences stand for … in GC…GCGATTGACAGCGTAGAATGAAGG
# [1] = tested on: FXR:RXRa (NR concentration 270 nM, RXRa partner concentration 90 nM)
# Method in brief: (§1)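 Scanned fluorescence from custom Agilent 4×180K protein-binding microarrays was regression-normalized. Binding z-scores use random background probes as reference. Ligand-free nuclear receptor dimers were incubated on the arrays for 1 h and detected with antibodies against each partner (one per run).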
# [2] = tested on: LXRa:RXRa (NR concentration 270 nM, RXRa partner concentration 90 nM)
# Method in brief: as §1
# [3] = tested on: LXRa homodimer (NR concentration 270 nM)
# Method in brief: as §1
# [4] = tested on: LXRb:RXRa (NR concentration 270 nM, RXRa partner concentration 90 nM)
# Method in brief: as §1
# [5] = tested on: LXRb homodimer (NR concentration 270 nM)
# Method in brief: as §1
# [6] = tested on: PPARa:RXRa (NR concentration 270 nM, RXRa partner concentration 90 nM)
# Method in brief: as §1
# [7] = tested on: PPARg:RXRa (NR concentration 180 nM, RXRa partner concentration 90 nM)
# Method in brief: as §1
# [8] = tested on: PPARg:RXRa 270nM:90nM, anti-RXR (NR concentration 270 nM, RXRa partner concentration 90 nM)
# Method in brief: as §1
# [9] = tested on: PPARg:RXRa 30nM:10nM, anti-RXR (NR concentration 30 nM, RXRa partner concentration 10 nM)
# Method in brief: as §1
# [10] = tested on: PPARg:RXRa 90nM:30nM, anti-RXR (NR concentration 90 nM, RXRa partner concentration 30 nM)
# Method in brief: as §1
Sequence,PBM binding z-score [1],PBM binding z-score [2],PBM binding z-score [3],PBM binding z-score [4],PBM binding z-score [5],PBM binding z-score [6],PBM binding z-score [7],PBM binding z-score [8],PBM binding z-score [9],PBM binding z-score [10]
AGAATGAGGTTATTATGATCAGGGAATTGCGGTC,1.62,1.46,0.202,1.16,0.134,2.71,1.93,1.96,0.795,1.48
GCATATAGGTAATACTAGGTGAAAGTCCGATTGT,0.715,2.49,0.179,0.49,-0.275,2.06,2.22,2.48,1.09,2.43
CAAACTAGGTCAAGAAAGGTCAAAGTCGAATGAC,7.13,7.84,7.14,6.98,2.48,6.35,8.96,7.74,5.91,7.85
CAAACTAGGCCAAAGGTCAAAGTCGAGCCAACCA,6.1,5.86,4.2,5.75,2.08,7.88,12.3,10.6,11,11.5
CGAACGAGGGGATGAGTTGATAGCAAATGCCGAT,0.0387,-0.222,-0.351,-0.0303,-0.345,-0.335,0.733,0.0328,-0.38,-0.23
CGAACTAGGTCATTAACAGGACAGTGAATAGTAA,3.27,2.59,0.8,1.88,-0.0794,4.12,7.01,5.93,3.43,5.45
CGGCCAAGGTCAGCAGGTCAGTGAAAGCGACGTG,5.72,3.58,-0.0772,2.9,-0.899,4.86,4.33,4.32,0.918,2.85
AGTCAAAGTTCAGGACGAGGTAGCGTAAAGCACG,3.74,3.36,1.03,1.58,-0.21,3.13,4.27,4.86,1.87,3.74
TCATACAGGTAAATGCTAGGTGAAAGTCCGATCT,0.695,0.892,0.122,0.729,0.432,1.07,0.609,2.04,3.75,2.83
GCTGCTAGGTCAGGTTGGTCAGCTAGCGGGTACG,1.15,0.736,-0.0466,0.193,-0.466,1.36,-0.0149,0.792,-0.603,0.329
CGAACGAGGGCATGAGTTGTTAGCAAATGCCGAT,0.401,0.0861,-0.503,0.156,-1.1,1.01,1.08,1.21,-0.27,0.425
CTACCAAGGTGGACAAGGTCGTTGATTACTATTC,0.175,0.496,0.259,0.805,-0.653,0.861,0.061,0.155,-0.189,-0.0308
TTACCAAGGAGAGCTGAGGTCGTTGATCCAACTC,0.524,-0.0675,-0.298,0.248,-1.1,0.632,-0.233,0.453,0.297,0.316
CGTCCAAGGTCATAGGAGGTCGGTGAAGACAGAT,7.17,6.22,1.31,4.11,0.234,5.36,4.31,4.86,1.6,3.35
TCATATAGGTAAAAGGTGATAGTCGGTGTGGTAA,1.41,1.28,0.217,1.35,0.351,4.6,8.06,7.95,8.2,8.56
GGAACGAGGGCATTTGAGTTGATAGCATGGCGAT,1.31,1.6,-0.156,0.482,-0.207,1.65,0.939,0.641,-0.0141,0.257
AGTCAAAGCTCAGGACGAGGTAACGTAAAGCACG,-0.244,-0.551,-0.393,-0.561,-0.87,-0.301,0.722,-0.305,-0.133,-0.117
GATACAGGGTCAAGGCCAGAGTCCGCGTATTGAT,6.15,4.03,-0.217,3.58,0.0048,5.35,5.26,5.31,1.52,3.89
ACTAGCAGGCCAAGTTTGGGCCACTCAAACAAAG,-0.478,-0.716,-0.865,-0.61,-1.23,-0.243,-0.254,-0.685,-0.785,-0.814
GCTTACGGGTCAAAGGGTATAGCATGAATAGAAT,6.94,4.45,0.132,4.28,0.557,6.21,9,7.96,7.14,8.29
AGTCAAAGTTCCGGACGAGGTAACGTAAAGCACG,-0.0931,-0.354,-0.166,-0.301,-0.695,-0.0739,0.679,0.221,-0.0701,0.189
CTCGAAAGGTCGGTCGAGGTGAGTATACGGATAA,2.43,1.82,-0.49,1.29,-0.496,2.75,0.678,1.5,0.401,0.892
TCTAGCAGGCTAGAGGGTCACTCAAGAGGTACGG,1.01,0.938,-0.529,0.868,-1.08,2.4,1.05,2,1.9,1.98
ATCTCTAGGTAACAAGTTGAGTGAAAGAGAGGAC,0.601,0.354,0.274,0.114,0.76,0.677,1.25,1.76,0.856,1.6
ATCGAAAGGTCGAAGGCGAGTATACCCACCCGAA,4.01,3.3,0.25,2.4,0.608,3.71,2.33,2.5,0.887,1.49

Sequence,PBM binding z-score [1],PBM binding z-score [2],PBM binding z-score [3],PBM binding z-score [4],PBM binding z-score [5],PBM binding z-score [6],PBM binding z-score [7],PBM binding z-score [8],PBM binding z-score [9],PBM binding z-score [10]
GCATATAGGTAATACAAGGTGATAGTCCGATTGT,1.42,0.97,0.0526,-0.116,-0.184,0.93,1.32,0.737,0.438,0.536
GCTGCTAGGTCAACTGATTGTCAGCTAAAGCTCG,4.09,2.79,-0.17,2.06,0.0753,3.54,2.73,3.13,0.683,2.12
GCTTGTAGATCAAGGTTAAGTAAGACTAAGCTAA,0.31,0.866,-0.213,0.847,-0.28,1.8,1.15,2.27,0.377,1.78
ATCGAAACGTCGAAGGTGAGTATACCCACCCGAA,-0.17,-0.352,-0.345,-0.738,-0.334,-0.193,0.676,-0.0479,0.0501,-0.0142
TCTATTAGTTGATTAGGGCAAACGAAACAGCGGA,0.336,0.43,0.307,0.724,0.369,0.691,0.317,1.62,3.24,2.29
CCTCGGAGGACAACAGGAGGTCAGAGCAGCCAGA,1.3,1.9,1.9,1.4,-0.432,2.01,0.586,0.217,-0.349,-0.371
TGAATGAGGTTAAACATCAGGGAACGTGGCGTCG,3.51,2.57,-0.0319,1.69,-0.0141,3.88,2.33,2.74,1.06,1.93
CGAACTAGGTCATCCAGGACAGTCAATACATTGA,4.68,3.11,0.817,2.43,0.306,5.03,7.74,6.5,3.94,6.22
CCTAGTTGTTCAAGGTCACACACGCTATAGGTAC,4.9,4.93,4.85,4.17,1.95,4.26,2.64,3.12,1.55,2.55
TCATATAGGTAAACAGGTGAAGGTCCGTAAGTTA,0.526,0.84,0.00797,0.841,-0.136,2.21,2.67,3.2,4.31,3.46
GCTTGTAGATCGAGGTTAAGAAAGACTAAGCTAA,0.262,1.09,-0.228,0.65,-0.682,1.68,-0.0308,0.648,-0.204,0.479
TCGAGTAGGTTAGCCGGGGCATTCAGCCAACATA,0.0762,-0.0841,-0.659,0.0461,-1.01,0.893,-0.0642,0.609,0.847,0.701
TCTAGTTGGACAAAGGTCACACACTCGAAATGCG,5.55,5.75,3.58,5.38,1.83,6.21,9.82,8.72,9.32,9.4
AGAACGAGGGCACGCTGAGTTGAGAGCAGAGTAG,1.03,1.06,-0.514,0.188,-0.934,2.12,2.05,1.81,0.0205,0.958
CCTTACGGGTCACTGACAGGCTATAGCATTTGGA,4.95,3.52,-0.0559,3.1,-0.0175,4.91,3.88,4.36,1.54,2.83
TCTAGCAGGGCAGAGGGTCACTCAAGAGGTACGG,1.06,1.06,-0.469,1.04,-0.996,2.51,2.06,3.48,2.03,3.63
CCTTACGTGTCACGAGGTTATAGCACGACGAGCG,1.42,1.62,0.447,1.29,0.663,2.43,2.05,1.6,0.219,0.814
TAGCCTAGGTCATGCGCCAGTATACCACGCGAAC,4.17,3.31,0.602,2.61,0.0918,3.83,2.77,3.08,0.794,1.89
AGAACGAGGGCACTGAGTTGATAGCACGGGTGGC,0.0718,-0.082,-0.301,-0.236,-0.887,1.52,1.5,1.04,0.0133,0.347
CCTACTAGGCCAAGGTCATTGATCAGTCAAAGCA,3.42,3.71,2.03,3.21,0.097,4.66,4.96,4.59,2.19,4.42
AACTCTAGGTAAAGATAGTTCAGTGAATGCAAAT,0.28,3.96,0.498,0.633,-0.176,0.465,0.601,0.353,0.0247,0.245
CGAACTAGGTCAGAACTGGACAGTGAAGGATGAT,0.671,0.375,-0.326,0.262,-0.439,3.26,5.1,4.49,1.77,3.68
ATCTGTAGGTTAAGGGTCATTCAGGTTGGTTCGC,5.22,5.26,3.63,4.56,1.72,5.72,9.93,9.03,9.65,10.6
CCAGACAGGTGAGCAGGTAACTCAGCCTCGATTA,-0.268,0.0871,-0.134,0.00402,-0.328,0.272,0.174,-0.00169,-0.644,-0.464
